This passage reports INHIBITION results from ChEMBL document CHEMBL4513216, “Probing the Open Global Health Chemical Diversity Library for Multistage-Active Starting Points for Next-Generation Antimalarials” (ACS Infect Dis, 2020).

Screen size: about 69,000 compounds; about 8,600 (12%) showed an effect of 50% or more. The full list was thinned out, with strong results kept by preference.

In the experiment the test system is Plasmodium berghei. Briefly: Screen against P. berghei liver stage (PbLuc), transformed with Luciferase, at 10uM. Conditions: tested at 10 uM. In kind it is functional, HepG2.
For `Cc1oc(-c2cccc(F)c2F)nc1CN(C)CCO`, the INHIBITION is on record as 11.3%. As for `Cc1ccccc1OC1CCN(CC(=O)Nc2cn(C)nc2C)CC1`, the figure is 17.3%; as for `CC(C)n1c(=O)[nH]c2cn(-c3ccc(Cl)cc3)c(=O)n21`, -10.1%; as for `Cc1ccc(S(=O)(=O)N2CCC(c3n[nH]cc3C)C2)cc1` (configuration not stated), 32.8%. The figure for `Cc1ccc(NC(=O)CN(C)C(=O)c2ccc(-n3cccc3)nc2)nc1` is 68.9%; for `Cc1ccccc1CN1C[C@@H](C(=O)N2CCCCO2)C[C@H]2OCC[C@H]21` it is 42.7%; for `CO[C@@H]1CN(c2ccccc2)S(=O)(=O)[C@@]12CCN(Cc1cncs1)C2` it is 41.9%. As for `CC(Cn1cccn1)NC(=O)NCc1cccnc1OC(C)C` (configuration not stated), the figure is 11.2%; as for `c1cnc(N2CCO[C@H]3CN(CC4CC4)C[C@H]32)nc1`, 35.2%; as for `Cc1cccc(OCCNC(=O)CN2CCCC2Cn2cncn2)c1` (configuration not stated), 12.7%. For `Cc1ccccc1-c1cncc(C2CCN(CCO)CC2)n1`, the INHIBITION was 38.2%. Take `Cc1cccnc1Nc1nccc(C2CN(CC(N)=O)C2)n1`: the INHIBITION is -4.51%. The figure for `CCN(CC)C(=O)CSc1ncc[nH]1` is 44.2%.

For `COC[C@@H]1CCC[C@]12CN(Cc1cccc(C)n1)CCO2`, the INHIBITION is listed as -11.8%.

In the case of `CCC(CC)C(=O)NCc1cn2cc(Br)ccc2n1`, the INHIBITION is on record as 50%. On to `Cc1cc(N2CCC(Cc3cccnc3)CC2)ncn1`, for which the INHIBITION is 39.7%. As for `CC(=O)Nc1ccc(-c2ccccc2NC(=O)CN)cc1`, the figure is -17.7%; as for `COc1ccc(OC)c(C2CCN(c3ccc4cc[nH]c4n3)C2)c1` (configuration not stated), 79.2%; as for `CN(Cc1n[nH]c2c1CCCCC2)C(=O)c1cc(-c2cccn2C)n[nH]1`, -89.3%.

Regarding `CCc1cc(O)n2nc(C3CCN(C(=O)c4cccnc4)CC3)cc2n1`, the INHIBITION is recorded as 13.3%. As for `CNc1cc2c(nn1)CCN(C(=O)c1cc(C)n(C3CC3)c1C)C2`, the figure is 79.1%; as for `CC(C)=CCN1C(=O)[C@@H]2CC[C@H]1CN(c1ncccn1)C2`, 12.7%; as for `Cn1nnnc1SCCC(=O)NCC1Cc2ccccc2O1` (configuration not stated), -0.554%. The figure for `CC(C)N(C)Cc1ncn2c1CN(C(=O)C1CCCO1)CCC2` (configuration not stated) is 4.08%; for `COCC(=O)N1CCCCC1c1nc(C)c2c(n1)N(C1CC1)C(=O)CC2` (configuration not stated) it is 36.9%; for `Cc1csc(N2CCN(CC(=O)Nc3ccncc3)CC2C)n1` (configuration not stated) it is 71.75%. In the case of `CC(=O)NCCNc1nc(-c2ccccn2)nc2c1c(C)nn2C`, the INHIBITION is 39.1%. Take `CN(CCS(=O)(=O)c1cc(Cl)ccc1Cl)CC(=O)Nc1cccc(F)c1`: the INHIBITION was found to be 59.4%. `Cc1cnn(C2CN(Cc3nc(-c4ccsc4)no3)C2)c1`: the INHIBITION amounted to 15.5%. Turning to `OC[C@@H]1CCCN1c1ccc(-c2nc(COc3ccccc3)no2)cn1`, the INHIBITION turned out to be 25.8%.

`CCN(Cc1ccco1)C(=O)c1cc(OC)c2c(c1)OCCO2`: the INHIBITION was 10.3%. As for `CCC(CNC(=O)c1cccc(S(=O)(=O)NC)c1)N1CCCC1` (configuration not stated), the INHIBITION is listed as 18%. On to `CCc1cnc(CN(C)C2CCN(CCS(C)(=O)=O)C2)o1` (configuration not stated), for which the INHIBITION was 36.8%. `Cn1ccc2cc(CC3COCCN(C(=O)c4ccccn4)C3)ccc21` (configuration not stated): the INHIBITION is on record as 20.055%. As for `COc1ccc(F)cc1CSCC(=O)N(CCC#N)CCC#N`, the figure is -28.8%. The figure for `Cc1n[nH]c2ncc(CNC3CCCN(c4ncccn4)C3)cc12` (configuration not stated) is 73.5%; for `O=C(CN1CC(c2nc(-c3ccco3)no2)C1)NCC1CCCO1` (configuration not stated) it is 17.7%.

`Cc1nc(C2CCCN2CC(=O)NCCOc2cccc(F)c2)no1` (configuration not stated): the INHIBITION was 2.8815%. The figure for `CC(O)CNc1c(NCc2ccco2)c(=O)c1=O` (configuration not stated) is 18.2%. The figure for `O=C(c1ccc(CN2CCCCC2)cc1)N1CCCC1c1cccs1` (configuration not stated) is 31%.

Regarding `COc1cccc(S(=O)(=O)CCN2CCn3c(C)nnc3C2)c1`, the INHIBITION is on record as -17%. For the compound `O=C(O)c1cccc2c(Br)cccc12`, the INHIBITION was 73.9%.

Regarding `CS(=O)(=O)N1CCO[C@@H]2CCN(Cc3ccncc3)CC[C@H]21`, the INHIBITION turned out to be 23.6%. As for `NC(=O)c1ccc(N2CCCCC2)c(NC(=O)c2cncc(Br)c2)c1`, the figure is 46.8%; as for `Cc1cc(C(=O)N2CCC(CCC(=O)NCCN(C)C)CC2)ccc1O`, -21.9%; as for `CCN(Cc1cccc2c1OCO2)C(=O)Nc1ccccn1`, -67.3%. The figure for `Cc1cc(C2CCC2)nc(N2CCC3(CCNC(=O)CC3)CC2)n1` is -32.5%; for `Cc1cccc(CN2CCC(c3nnsc3S(C)(=O)=O)CC2)c1` it is 18.9%. With `CCn1cc(-n2cc3nc(N4CCC(O)CC4)[nH]cc-3c2=O)cn1`, the INHIBITION was -10.6%.

In the case of `Cn1ncc(N2CCC(CNC3CC(C)(C)CC(C)(C)C3)C2)cc1=O` (configuration not stated), the INHIBITION was 72.3%. Take `O=C(CN1C(=O)CCC1=O)N1CCOCC1`: the INHIBITION amounted to 59.8%.

As to `O=C(NCc1nncn1C1CCCCC1)C1COc2ccccc2O1` (configuration not stated), the INHIBITION came out at 35.4%. As for `O=C(NCC1CC1)N1CCN(Cc2ccc3c(c2)OCCO3)CC1`, the INHIBITION amounted to 13.9%. As for `CCc1c(O)n(C(C)CC)c(SCC(=O)c2ccccc2)nc1=O` (configuration not stated), the figure is 36.7%. For the compound `C=c1ncsc1=C1NN=C(C2CCCN2C(=O)CCn2cccn2)O1` (configuration not stated), the INHIBITION was determined as 16.575%.

For the compound `COC(=O)c1oc(CNC(C)(C)CO)cc1C`, the INHIBITION is listed as -3.35%. The figure for `Cc1cnn(CC2CN(Cc3nc4ccccc4o3)CCO2)c1` (configuration not stated) is -61.4%; for `CCC[C@H]1CN(Cc2ccc(N(C)C)nc2)C[C@@H]1NC(=O)CSC` it is 33.1%. As for `CC(=O)c1cccc(OCCCC(=O)N(C)CCC(F)(F)F)c1`, the figure is 57.3%; as for `O=S(=O)(CCCN1CCCC1Cn1cccn1)c1ccccc1` (configuration not stated), 24%.

In the case of `CCC(=O)Nc1ncn(Cc2cccnc2)n1`, the INHIBITION is 61.2%. As for `O=C(c1ccc2occc2c1)N1CCC(C(=O)O)(n2cccn2)CC1`, the figure is 60%; as for `Fc1ccc(OCC2CCCO2)c(NCc2noc(C3CC3)n2)c1` (configuration not stated), 35.5%; as for `O=C(c1ccco1)N1CCC(n2nc(-c3cccs3)ccc2=O)CC1`, 5.11%. As for `Cc1nc(NCc2ccc(F)cc2)cc(C2CCCN2)n1` (configuration not stated), the INHIBITION was determined as 41.5%. As for `CN(Cc1cccnc1)C1CC2(CCN(c3ncccn3)CC2)C1`, the figure is -20.8%; as for `Cc1ccccc1CN(C)C(=O)CN1CCCC(Cn2cncn2)C1` (configuration not stated), -51.5%.
